Results published in PubChem BioAssay AID493168 (National Center for Advancing Translational Sciences (NCATS), 2011).
Records with an inconclusive call do not appear. Where a call stands in place of a potency, no number is given. The source made the active and inactive calls. Calls come from the whole dose curve; as a rule, active = well fitted inhibition curve with a large enough effect; inconclusive = small, poorly fitted or top-dose-only effect, or effect the other way; inactive = flat fitted curve, though single readings scatter.

target: Ubiquitin carboxyl-terminal hydrolase 2 (Homo sapiens) (UniProt O75604); test: Confirmation Assay for Inhibitors of Ubiquitin-specific Protease USP2a Using CHOP2 as the Reporter; conditions: USP2 core, Ub-CHOP2 coupled reporter fluorescence; series mostly up to 38.3 µM; note: nearly all actives have a fitted effect of over 55% in size
Sequence (O75604 whole entry, looked up): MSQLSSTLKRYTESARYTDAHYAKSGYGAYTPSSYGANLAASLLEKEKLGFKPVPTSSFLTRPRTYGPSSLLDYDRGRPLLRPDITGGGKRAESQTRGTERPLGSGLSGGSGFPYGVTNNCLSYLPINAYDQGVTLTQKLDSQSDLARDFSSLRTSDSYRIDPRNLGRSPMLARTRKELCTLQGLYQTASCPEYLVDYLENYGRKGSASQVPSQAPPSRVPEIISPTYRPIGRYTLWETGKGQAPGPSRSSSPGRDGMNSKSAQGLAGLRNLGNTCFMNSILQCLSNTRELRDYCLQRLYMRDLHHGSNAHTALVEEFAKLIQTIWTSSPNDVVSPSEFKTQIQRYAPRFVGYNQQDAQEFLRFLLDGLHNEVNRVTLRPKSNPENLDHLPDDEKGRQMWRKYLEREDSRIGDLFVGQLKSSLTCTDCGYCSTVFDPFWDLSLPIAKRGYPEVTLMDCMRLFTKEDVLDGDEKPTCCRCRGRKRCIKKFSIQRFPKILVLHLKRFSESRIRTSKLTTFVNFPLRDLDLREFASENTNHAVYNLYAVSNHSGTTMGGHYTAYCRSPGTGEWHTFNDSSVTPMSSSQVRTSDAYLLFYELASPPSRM
How it was run: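 USP2 core (10 nM final) was preincubated with compound for 30 min at RT in Tris-HCl pH 8.0, CaCl2, beta-mercaptoethanol, CHAPS. Ub-CHOP2 and reporter substrate (25 nM final each) were added, and fluorescence (Ex 485/Em 531 nm) was read after 60 min.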
Potency is the fitted concentration of half-maximal effect.

| SMILES | Potency |
| --- | --- |
| O=C(CSc1nnc(SCc2ccccc2)s1)N/N=C/C=C/c1ccco1 | 13.1 µM (active) |
| CCc1cc2c(=O)c(-c3nc4ccccc4n3C)coc2c(CN2CCCCC2C)c1O (centres undefined) | inactive |
| O=C(Nc1ccccc1)c1cc(Cl)nc2ccccc12 | inactive |
| CC[n+]1c(/C=C/N(C)c2ccccc2)n(-c2ccccc2)c2ccc(-c3nc4ccccc4s3)cc21 | 13.1 µM (active) |
| CCCCCCCCCC[N+](C)(C)CC/C=C1/c2ccccc2Sc2ccc(Cl)cc21 | 13.1 µM (active) |
| CCOC(=O)C1CCN(CC(O)COc2ccc(C(C)(C)C)cc2)CC1 (centres undefined) | inactive |
| C[C@H](CO)N1C[C@H](C)[C@@H](CN(C)S(=O)(=O)c2cn(C)cn2)Oc2ccc(NC(=O)Cn3cnnn3)cc2C1=O | inactive |
| Nc1nc(NCCO)nc(NCC2CCCO2)c1[N+](=O)[O-] (centres undefined) | inactive |
| CC(=O)OCC(=O)Nc1ccc(Cl)cc1Cl | inactive |
| CC(C)(C)C1CCC2(CC1)Nc1cccc3cccc(c13)N2 | inactive |
| O=C(NC1CCCC1)C1C2C=CC(C2)C1C(=O)N1CCOCC1 (centres undefined) | inactive |
| CC1CCc2c(sc3nc(CN4CCOCC4)nc(NS(=O)(=O)c4cccc([N+](=O)[O-])c4)c23)C1 (centres undefined) | inactive |
| Cc1cc(NC(=O)CN2C(=O)NC3(CCCCC3C)C2=O)no1 (centres undefined) | inactive |
| C#CCOCCOCCOCCNc1nc(N2CCN(C(=O)CCCCCCCCCCNC(=O)[C@H]([C@@H](C)CC)n3cc(CCCCCN)nn3)CC2)nc(N2CCN(C(=O)CCCCCCCCCCNC(=O)[C@H](CCCCN)n3cc(CCCC(=O)O)nn3)CC2)n1 | 13.1 µM (active) |
| OCCN(Cc1ccccc1)c1ncnc2sccc12 | inactive |
| Cc1cc(=O)oc(C)c1C(=O)NCCc1ccccc1 | inactive |
| CC1(C)CC(=O)C2=C(C1)N(Cc1ccco1)C(=O)NC2(C(F)(F)F)C(F)(F)F | inactive |
| Cc1ccc(S(=O)(=O)N2CCOCC2)cc1NC(=O)CN1C(=O)NC(C)(c2ccc(Cl)cc2Cl)C1=O (centres undefined) | inactive |
| CN(C)CCCN1C(=O)C(=O)/C(=C(/O)c2ccncc2)C1c1cccnc1 (centres undefined) | inactive |
| CCOC(=O)c1c(C)[nH]c(C(=O)COC(=O)CSC)c1C | inactive |

| SMILES | Potency |
| --- | --- |
| COc1ccc(-n2c(=S)[nH]c3cc(C(=O)Nc4cc(OC)c(OC)c(OC)c4)ccc3c2=O)c(OC)c1 | inactive |
| CCC/C(O)=C1\C(=O)CC(C)(C)CC1=Nc1ccc(OC)cc1OC | inactive |
| CCCCCCCCCCOC(=O)Cn1c(COc2ccc(Cl)cc2)[n+](C)c2ccccc21 | 18.5 µM (active) |
| COc1ccc(/C=N\NC(=O)c2cc(O)c(O)c(O)c2)cc1COc1ccc(C(=O)OCC(C)C)cc1 | 14.7 µM (active) |
| O=C(CCSCc1ccc(Cl)cc1)NCCc1ccccc1 | inactive |
| O=C(NC1CCCCC1)C(c1ccco1)N(Cc1ccco1)C(=O)c1ccco1 (centres undefined) | inactive |
| Cc1ccc(CN2C(=O)N/C(=C\c3cccn3-c3cccc(C(=O)O)c3)C2=O)cc1 | inactive |
| CSc1cccc(NC(=O)c2ccccc2N(C)S(C)(=O)=O)c1 | inactive |
| Cc1ccccc1OCCn1nc(C(=O)O)c2ccccc2c1=O | inactive |
| Cc1nn(CC(=O)Nc2cccc(S(N)(=O)=O)c2)c(C)c1[N+](=O)[O-] | inactive |
| Cc1nc2ccccc2c2oc(C(=O)NCCN3CCN(C)CC3)cc12 | inactive |
| CC(C)CC(c1nnnn1CC1CCCO1)N1CCN(c2nc3ccccc3s2)CC1 (centres undefined) | inactive |
| O=C(/C=N/O)NCc1cccnc1 | inactive |
| CCOc1ccc2nc(NC(=O)Nc3ccccc3)sc2c1 | inactive |
| O=C1CC(c2ccc(Cl)cc2)SC(N(c2ccccc2)c2ccccc2)=N1 (centres undefined) | inactive |
| COc1ccc(OC)c(Nc2ccc(Nc3cc(OC)ccc3OC)nn2)c1 | inactive |
| Cc1cc(C)cc(NC(=O)CSc2nc3c(c(=O)[nH]2)CN(Cc2ccc(F)cc2)CC3)c1 | inactive |
| CCn1c(COc2ccc(C)cc2)nnc1SCC(=O)Nc1ccc2c(c1)OCCO2 | inactive |
| O=C(CSc1nc2ccccc2s1)NCCCN1CCOCC1 | inactive |
